According to PubChem BioAssay (EPA / NIEHS):
The source made the active and inactive calls. How the source made its calls: active means hit-call score of the fitted dose curve at least 0.9, where 1 is the maximum; inactive means score below 0.9.

Tests used:
[1] = read-out: TIMP metallopeptidase inhibitor 2 (TIMP2), TIMP2 (gene 7077); assay: BSK_KF3CT_TIMP2: BioMAP Diversity Plus: KF3CT Assay for TIMP metallopeptidase inhibitor 2 (TIMP2) Biomarker Activity (AID 2283071); conditions: primary human keratinocytes with fibroblasts; actives raise or lower the signal
Outline: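 Chemicals were dosed onto human skin primary co-cultures of keratinocytes and foreskin fibroblasts, and TIMP-2 was measured by ELISA after 24 hours. Activity in either direction was fitted relative to DMSO.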

[2] = read-out: Transforming growth factor beta 1 (TGFb1), TGFB1 (gene 7040); assay: BSK_KF3CT_TGFb1: BioMAP Diversity Plus: KF3CT Assay for Transforming growth factor beta 1 (TGFb1) Biomarker Activity (AID 2283072); conditions: primary human keratinocytes with fibroblasts; actives raise or lower the signal
Outline: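 KF3CT co-culture (keratinocytes + fibroblasts), 24 h exposure → TGF-b1 ELISA → bidirectional fit, DMSO = baseline. Parallel SRB total-protein staining (0.1% SRB, 10% TCA fixation, 560 nm) for cytotoxicity.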

[3] = read-out: C-C motif chemokine 2 (Homo sapiens) (UniProt P13500); assay: BSK_KF3CT_MCP1: BioMAP Diversity Plus: KF3CT Assay for Monocyte Chemoattractant Protein 1 (MCP1/CCL2) Biomarker Activity (AID 2283073); conditions: primary human keratinocytes with fibroblasts; actives raise or lower the signal
Outline: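 ELISA read-out of MCP-1, 24 h post-dose, in primary human skin keratinocytes co-cultured with fibroblasts. Parallel SRB staining monitors cytotoxicity; changes fitted both directions relative to DMSO.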

[4] = read-out: Matrix Metallopeptidase 9 (MMP9), MMP9 (gene 4318); assay: BSK_KF3CT_MMP9: BioMAP Diversity Plus: KF3CT Assay for Matrix Metallopeptidase 9 (MMP9) Biomarker Activity (AID 2283074); conditions: primary human keratinocytes with fibroblasts; actives raise or lower the signal;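 on AC50: MMP9 protein level quantified by ELISA in the co-culture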
Outline: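 ELISA read-out of MMP-9 at 24 h post-dosing in a co-culture of human skin keratinocytes and foreskin fibroblasts. Gain or loss of signal was fitted in both directions against DMSO.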

[5] = read-out: urokinase plasminogen activator (uPA), PLAU (gene 5328); assay: BSK_KF3CT_uPA: BioMAP Diversity Plus: KF3CT Assay for urokinase plasminogen activator (uPA) Biomarker Activity (AID 2283075); conditions: primary human keratinocytes with fibroblasts; actives raise or lower the signal
Outline: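 Skin co-culture (keratinocytes + foreskin fibroblasts), human primary; 24 h post-dose; uPA by ELISA; gain/loss fit vs DMSO baseline.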

CD40, CD40 (gene 958) [6] = assay: BSK_LPS_CD40: BioMAP Diversity Plus: LPS Assay for CD40 Biomarker Activity (AID 2283076); conditions: primary human HUVEC with PBMC; actives raise or lower the signal
Outline: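 In the LPS system of human endothelial cells with peripheral blood mononuclear cells, CD40 levels were read by ELISA 24 h post-treatment. Signal changes in either direction were fitted against the DMSO baseline, with parallel SRB protein staining.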

[7] = read-out: Interleukin-8 (IL8), CXCL8 (gene 3576); assay: BSK_LPS_IL8: BioMAP Diversity Plus: LPS Assay for Interleukin-8 (IL8) Biomarker Activity (AID 2283078); conditions: primary human HUVEC with PBMC; actives raise or lower the signal
Outline: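 ELISA read-out of IL-8 after 24 h chemical treatment of LPS-activated endothelial/PBMC human primary co-cultures. Changes either up or down relative to DMSO; overt cytotoxicity checked by sulforhodamine B staining in parallel wells.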

[8] = BSK_LPS_SRB: Viability Assessment in the BioMAP Diversity Plus: LPS Assay (AID 2283079); conditions: primary human HUVEC with PBMC;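 further: total protein by sulforhodamine B absorbance as a cytotoxicity measure; measured one day after compound addition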
Outline: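 SRB viability endpoint: cells fixed with 10% TCA, stained with 0.1% SRB, read at 560 nm, 24 h post-dose. HUVEC/PBMC co-culture; signal change in either direction scored relative to DMSO.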

[9] = read-out: Interleukin-1 alpha (IL1a), IL1A (gene 3552); assay: BSK_LPS_IL1a: BioMAP Diversity Plus: LPS Assay for Interleukin-1 alpha (IL1a) Biomarker Activity (AID 2283080); conditions: primary human HUVEC with PBMC; actives raise or lower the signal
Outline: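 Readout is IL-1a level by ELISA, 24 h post-dose, fitted as gain or loss relative to DMSO. System: LPS-activated human primary co-culture of vascular endothelium and peripheral blood mononuclear cells, with parallel SRB total-protein cytotoxicity.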

[10] = read-out: Monocyte Chemoattractant Protein-1 (MCP1), CCL2 (gene 6347); assay: BSK_LPS_MCP1: BioMAP Diversity Plus: LPS Assay for Monocyte Chemoattractant Protein-1 (MCP1) Biomarker Activity (AID 2283081); conditions: primary human HUVEC with PBMC; actives raise or lower the signal;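 on AC50: secreted MCP-1 protein quantified by ELISA in culture supernatant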
Outline: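 Secreted MCP-1 read by ELISA at 24 h post-dosing in an LPS-activated co-culture of endothelial cells with peripheral blood mononuclear cells. Fits run in both directions, DMSO as baseline; parallel SRB staining tracks overt cytotoxicity.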

[11] = BSK_LPS_PGE2: BioMAP Diversity Plus: LPS Assay for Prostaglandin E2 (PGE2) Biomarker Activity (AID 2283082); conditions: primary human HUVEC with PBMC; actives raise or lower the signal;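 on AC50: secreted prostaglandin E2 measured by ELISA in LPS-stimulated co-culture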
Outline: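 Compounds were added to the LPS co-culture of endothelium and PBMC, and PGE2 was measured by ELISA after 24 h. Responses in either direction were fitted with DMSO as baseline.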

[12] = read-out: Macrophage colony-stimulating factor (MCSF), CSF1 (gene 1435); assay: BSK_LPS_MCSF: BioMAP Diversity Plus: LPS Assay for Macrophage colony-stimulating factor (MCSF) Biomarker Activity (AID 2283083); conditions: primary human HUVEC with PBMC; actives raise or lower the signal
Outline: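 Bidirectional fitting against DMSO was applied to M-CSF levels read by ELISA at 24 h post-dose. The system pairs human umbilical vein endothelium with peripheral blood mononuclear cells; parallel SRB staining tracked cytotoxicity.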

[13] = read-out: Tumor necrosis factor (Homo sapiens) (UniProt P01375); assay: BSK_LPS_TNFa: BioMAP Diversity Plus: LPS Assay for Tumour Necrosis Factor alpha (TNFa) Biomarker Activity (AID 2283085); conditions: primary human HUVEC with PBMC; actives raise or lower the signal;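 on AC50: TNFa protein level quantified by ELISA in the co-culture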
Outline: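 Cells (umbilical vein endothelium plus peripheral blood mononuclear cells) were dosed with chemical, incubated 24 h, then TNFa was quantified by ELISA; values derive from bidirectional fitting with DMSO as baseline.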

[14] = read-out: Vascular cell adhesion molecule 1 (VCAM1), VCAM1 (gene 7412); assay: BSK_LPS_VCAM1: BioMAP Diversity Plus: LPS Assay for Vascular cell adhesion molecule 1 (VCAM1) Biomarker Activity (AID 2283086); conditions: primary human HUVEC with PBMC; actives raise or lower the signal
Outline: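 Cells are dosed in an LPS-stimulated endothelial/mononuclear co-culture and, after 24 h, VCAM-1 is quantified by ELISA. Activity in either direction is fitted relative to the DMSO negative control.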

CD38, CD38 (gene 952) = assay: BSK_SAg_CD38: BioMAP Diversity Plus: SAg Assay for CD38 Biomarker Activity (AID 2283087); conditions: primary human HUVEC with PBMC; actives raise or lower the signal
Outline: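 CD38 quantified by ELISA (fluorescence) in a superantigen-activated endothelial cell–PBMC co-culture at 24 h post-dose. Activity fitted in both directions relative to DMSO; parallel SRB and Alamar Blue cytotoxicity read-outs.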

CD40, CD40 (gene 958) [15] = assay: BSK_SAg_CD40: BioMAP Diversity Plus: SAg Assay for CD40 Biomarker Activity (AID 2283088); conditions: primary human HUVEC with PBMC; actives raise or lower the signal
Outline: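 CD40 is measured by fluorescence ELISA in an endothelial/PBMC primary human co-culture at 24 h post-dose. Fitting is bidirectional, DMSO baseline. Parallel SRB staining (560 nm) flags cytotoxicity.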

CD69, CD69 (gene 969) = assay: BSK_SAg_CD69: BioMAP Diversity Plus: SAg Assay for CD69 Biomarker Activity (AID 2283089); conditions: primary human HUVEC with PBMC; actives raise or lower the signal;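 further: cell surface CD69 protein quantified by ELISA with fluorescence detection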
Outline: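 Primary human vascular co-culture (umbilical vein endothelium with peripheral blood mononuclear cells) exposed to test chemical for 24 h. CD69 levels quantified by fluorescence ELISA; DMSO served as negative control for bidirectional fitting.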

[16] = read-out: Monocyte Chemoattractant Protein-1 (MCP1), CCL2 (gene 6347); assay: BSK_SAg_MCP1: BioMAP Diversity Plus: SAg Assay for Monocyte Chemoattractant Protein-1 (MCP1) Biomarker Activity (AID 2283090); conditions: primary human HUVEC with PBMC; actives raise or lower the signal
Outline: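 Values derive from bidirectional fitting of ELISA-measured MCP1 against DMSO controls. Readings were taken 24 h after dosing human vascular endothelial cells co-cultured with peripheral blood mononuclear cells under superantigen stimulation.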

[17] = read-out: Tissue Factor, F3 (gene 2152); assay: BSK_LPS_TissueFactor: BioMAP Diversity Plus: LPS Assay for Tissue Factor Biomarker Activity (AID 2283084); conditions: primary human HUVEC with PBMC; actives raise or lower the signal
Outline: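 Compound was added to an endothelial cell/PBMC co-culture, and after 24 h tissue factor (CD142) was read by ELISA. Gain or loss of signal was fitted against a DMSO baseline, and parallel SRB staining (560 nm) tracked overt cytotoxicity.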

[18] = read-out: E-selectin (Homo sapiens) (UniProt P16581); assay: BSK_LPS_Eselectin: BioMAP Diversity Plus: LPS Assay for Eselectin Biomarker Activity (AID 2283077); conditions: primary human HUVEC with PBMC; actives raise or lower the signal
Outline: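 E-selectin ELISA on LPS-stimulated endothelial cell/PBMC co-cultures, read 24 h post-treatment; gains and losses fitted against DMSO. Parallel SRB staining (0.1% SRB after 10% TCA fixation, 560 nm) flags overt cytotoxicity.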

Measured: AC50

Sequence of Tumor necrosis factor (Homo sapiens) (P01375 whole entry, looked up): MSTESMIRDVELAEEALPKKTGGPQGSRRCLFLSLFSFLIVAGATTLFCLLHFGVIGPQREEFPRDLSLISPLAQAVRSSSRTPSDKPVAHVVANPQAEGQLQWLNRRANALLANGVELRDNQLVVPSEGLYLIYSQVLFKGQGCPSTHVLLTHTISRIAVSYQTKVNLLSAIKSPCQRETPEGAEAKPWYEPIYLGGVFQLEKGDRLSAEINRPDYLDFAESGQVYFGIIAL
Sequence of E-selectin (Homo sapiens) (P16581 whole entry, looked up): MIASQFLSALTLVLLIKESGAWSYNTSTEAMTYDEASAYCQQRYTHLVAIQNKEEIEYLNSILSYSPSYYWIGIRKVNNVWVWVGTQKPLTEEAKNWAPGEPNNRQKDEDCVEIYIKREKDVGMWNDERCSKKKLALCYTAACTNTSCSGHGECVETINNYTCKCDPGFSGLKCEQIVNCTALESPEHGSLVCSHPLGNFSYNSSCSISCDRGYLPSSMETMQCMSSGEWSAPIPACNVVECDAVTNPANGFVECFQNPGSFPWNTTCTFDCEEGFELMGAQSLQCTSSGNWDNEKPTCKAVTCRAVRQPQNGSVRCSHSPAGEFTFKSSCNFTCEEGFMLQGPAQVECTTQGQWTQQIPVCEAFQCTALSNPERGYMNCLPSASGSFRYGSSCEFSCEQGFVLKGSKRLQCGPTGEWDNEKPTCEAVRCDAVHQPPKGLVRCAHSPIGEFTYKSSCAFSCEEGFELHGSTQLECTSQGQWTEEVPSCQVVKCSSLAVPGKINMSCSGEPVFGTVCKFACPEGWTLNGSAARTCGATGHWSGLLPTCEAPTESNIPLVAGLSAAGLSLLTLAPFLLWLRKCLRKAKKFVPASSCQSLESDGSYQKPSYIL

CC(C)(c1ccccc1)c1ccc(O)cc1
active: [1] 34.3 µM | [2] 34.5 µM | [3] 34.8 µM | [4] 31.4 µM | [5] 31.5 µM | CD40, CD40 (gene 958) [6] 32.5 µM | [7] 35.3 µM | [8] 33.1 µM | [9] 36.3 µM | [10] 35.2 µM | [11] 12.4 µM | [12] 33.6 µM | [13] 31.5 µM | [14] 33.4 µM | CD38, CD38 (gene 952) 31.2 µM | CD40, CD40 (gene 958) [15] 31.1 µM | CD69, CD69 (gene 969) 37.9 µM | [16] 36.1 µM

O=C(O)C(F)(F)C(F)(F)C(F)(F)C(F)(F)C(F)(F)F
not listed: CD69, CD69 (gene 969) | [17] | [18]
inactive: all other assays above

CCCCCCOC(=O)c1ccccc1C(=O)OCCCCCC
active: [7] 20 µM | [10] 34.9 µM | [12] 20 µM | [14] 20 µM | CD38, CD38 (gene 952) 32.1 µM | CD40, CD40 (gene 958) [15] 32.9 µM
not listed: CD69, CD69 (gene 969) | [18]
inactive: all other assays above

CC1=C2C[C@H]3[C@@H](CC=C4C[C@@H](O)CC[C@@]43C)[C@@H]2CC[C@]12O[C@@H]1C[C@H](C)CN[C@H]1[C@H]2C
not listed: CD69, CD69 (gene 969) | [17] | [18]
inactive: all other assays above

C[C@]12CCC(=O)C=C1CC[C@@H]1[C@@H]2CC[C@]2(C)C(=O)CC[C@@H]12
not listed: CD69, CD69 (gene 969) | [17]
inactive: all other assays above

CCNc1nc(NC(C)C)nc(SC)n1
active: [13] 5.99 µM | CD38, CD38 (gene 952) 14.9 µM
not listed: CD69, CD69 (gene 969) | [18]
inactive: all other assays above
